# Results taken from PubChem BioAssay (EPA / NIEHS).
# Some compounds were tested as several samples or in several runs, with calls that do not always agree. Active and inactive are the calls of the source. The calls were made as follows: active = hit-call score of the fitted dose curve at least 0.9, where 1 is the maximum; inactive = score below 0.9.
# Test: ATG_RORE_CIS: Attagene CIS-FACTORIAL HepG2 Assay for human RAR-related Orphan Receptor Element (RORE) (AID 2282959)
# Settings: HepG2 Attagene cis-factorial RORE reporter, mRNA; actives raise or lower the signal
# Method: ATG_CIS is a cell-based, multiplexed-readout assay that uses HepG2, a human liver cell line, with measurements taken at 24 hours after chemical dosing in a 24-well plate.ATG_RORE_CIS is one of 52 assay component(s) measured or calculated from the ATG_CIS assay. It is designed to make measurements of mRNA induction, a form of inducible reporter, as detected with fluorescence intensity signals by Reverse transcription polymerase chain reaction (RT-PCR) and Capillary electrophoresis technology.Data from the assay component ATG_RORE_CIS was analyzed into 1 assay endpoint. This assay endpoint, ATG_RORE_CIS, was analyzed with bidirectional fitting relative to DMSO as the negative control and baseline of activity. Using a type of inducible reporter, measures of mRNA for gain or loss-of-signal activity can be used to understand the reporter gene at the transcription factor-level as they relate to the gene RORA and RORB and RORC. Furthermore, this assay endpoint can be referred to as a primary readout, because this assay has produced multiple assay endpoints where this one serves a reporter gene function. To generalize the intended target to other relatable targets, this assay endpoint is annotated to the nuclear receptor intended target family, where the subfamily is orphan.
# Human liver HepG2 cells are transiently transfected with multiple reporter transcription units (MRTUs) in 6-well plates using FuGene 6 reagent (Roche; 3 ml FuGene/1 mg DNA). The MRTU constructs are regulated by a cis-regulating element (promoter). […] A major difference between the CIS and TRANS system is that in CIS activities of endogenous TFs are measured, whereas the TRANS assay evaluates changes in activities of exogenous, chimeric NR-Gal4 proteins. […] At the end of 24 hour incubation, total RNA was isolated using TriZol reagent (Invitrogen). The isolated RNA is then reverse-transcribed using oligo(dT) primer and Mo-MLV reverse transcriptase (Invitrogen) with DNAse I (Ambion) treatment for 30 min. The one-tenth of the produced cDNA was amplified by PCR using Taq DNA polymerase (Invitrogen) and two reporter sequence-specific primers. The PCR products were fluorescently labeled by primer extension with 6-arboxyfluorescein (6-FAM) 5'-labeled reporter sequence-specific primer (2 min at 95 C, 20 s at 68 C and 10 min at 72 C) and these products were digested with 5U of HpaI (New England Biolabs) for 2h at 37 C. The fragments were purified using Qiaquick PCR columns (Qiagen), analyzed on an ABI 3130xL genetic analyzer (Applied Biosystems) with peak positions identified by using a set of X-rhodamine (ROX)-labeled MapMarker1000 molecular weight standards (BioVentures). The raw capillary electrophoresis data was processed using Attagraph software (Attagene).
SMILES,outcome,AC50
CC(C)N(Cc1ccccc1)C(=O)C(C)(C)C,inactive,–
Cc1ccc(N=C=O)cc1N=C=O,inactive,–
C=CCc1ccc2c(c1)OCO2,inactive,–
CCN(CC)CCO,inactive,–
Cc1cc(N=Nc2ccccc2C)ccc1N,–,23 µM (active)
O=P(OCCCl)(OCCCl)OCCCl,inactive,–
O=C(O)C1C2CCC(O2)C1C(=O)O (stereo not given),–,100 µM (active)
Nc1cc(Cl)cc(C(=O)O)c1Cl,inactive,–
N#CC(Br)Br,inactive,–
O=[N+]([O-])C(Br)(CO)CO,–,100 µM (active)
ClCCOCCCl,inactive,–
Clc1ccccc1Cl,inactive,–
CCCCOC(=O)c1ccccc1C(=O)OCc1ccccc1,inactive,–
CS(=O)(=O)NC(=O)c1cc(Oc2ccc(C(F)(F)F)cc2Cl)ccc1[N+](=O)[O-],inactive,–
CCCCCOC(=O)c1ccccc1C(=O)OCCCCC,inactive,–
CCN(CC)N=O,inactive,–
CCC(C)c1ccc(O)cc1 (stereo not given),inactive,–
CO[C@@H]1[C@H](OC(=O)NC(=O)CCl)CC[C@]2(CO2)[C@H]1[C@@]1(C)O[C@@H]1CC=C(C)C,inactive,–
Nc1ccc(N=Nc2ccccc2)cc1,–,40.7 µM (active)
[Cl-].[Cl-].[Hg+2],inactive,–

SMILES,outcome,AC50
Nc1ccc(Oc2ccc(N)cc2)cc1,inactive,–
COC(=O)Nc1nc2ccccc2[nH]1,inactive,–
CC(C)(OOC(C)(C)c1ccccc1)c1ccccc1,inactive,–
CCCCC(CC)COC(=O)c1ccc(C(=O)OCC(CC)CCCC)c(C(=O)OCC(CC)CCCC)c1 (stereo not given),inactive,–
CCC[CH2][Sn]([Cl])([CH2]CCC)[CH2]CCC,inactive,–
COC(=O)c1ccccc1N,inactive,–
C[C@]12C=CC3=C4CCC(=O)C=C4CC[C@H]3[C@@H]1CC[C@@H]2O,inactive,20.1 µM (active)
C1=Cc2cccc3cccc1c23,inactive,–
OCCOCCO,inactive,–
c1ccc(C2CO2)cc1 (stereo not given),inactive,–
Clc1ccc(C(c2ccc(Cl)cc2)C(Cl)(Cl)Cl)cc1,inactive,–
Nc1ccc(Cc2ccc(N)cc2)cc1,inactive,–
c1ccc(N=Nc2ccccc2)cc1,inactive,–
[As]#[In],inactive,–
ClC1=C(Cl)C2(Cl)C3C(Cl)C=CC3C1(Cl)C2(Cl)Cl (stereo not given),inactive,–
OCCCBr,inactive,–
Cc1ccc(N)c(N)c1,–,31.2 µM (active)
Cn1cc(-c2ccccc2)c(=O)c(-c2cccc(C(F)(F)F)c2)c1,inactive,–
CC(C)(O)c1cnn2c(-c3ccc(F)c(-c4c(F)cccc4C#N)c3)cnc2n1,inactive,–
